This is a sample that favours compounds with a hit; in the whole collection about 3.7% have one here.
PfHsp90 set2 – reduces growth (ATP signal) of yeast expressing P. falciparum Hsp90 | S. cerevisiae expressing PfHsp90, BacTiter-Glo ATP, 48 h; yeast lacking PDR1 and PDR3 efflux regulators | inhibition, % at 9.4 µM | 310,000 tested, 0.32% active | AID 504621;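 active = every replicate shows inhibition above about 80%, whatever the replicate mean, limit read from the data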;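 also: 0% = DMSO neutral controls and 100% = 20 µM radicicol positive controls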
NALP3 yeast inh – blocks the NALP3 inflammasome reconstituted in yeast; Yeast reconstituted NLRP3/ASC/caspase-1, beta-gal luminescence, 24 h; inhibition, % at 10 µM; 330,000 tested, 0.39% active; AID 2825;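 active = inhibition of 50% or more; inactive = inhibition below 50%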;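 also: plate controls were induced DMSO wells for no effect and uninduced yeast grown without galactose for full effect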
TIM10 inh – inhibits growth of TIM10 yeast strain | 330,000 tested, 1.4% active | inhibition, % at 10 µM | AID 463195 | S. cerevisiae TIM10 strain growth, BacTiter-Glo luminescence, 24 h;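 active = inhibition of 40% or more at the single tested concentration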;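 also: wild-type TIM10 isogenic control strain grown at permissive 25 °C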
tim23-1 inh – inhibits growth of tim23-1 mutant yeast; S. cerevisiae tim23-1 growth, BacTiter-Glo luminescence, 24 h; inhibition, % at 20 µM; 330,000 tested, 1.3% active; AID 463212;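 active = growth inhibition of the mutant yeast at or above 50%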;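 also: temperature-sensitive mutant grown at 25 °C; plate controls were DMSO-treated mutant yeast for no effect and medium wells lacking yeast for full effect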
tim10-1 inh – growth inhibitors of tim10-1 mutant yeast. AID 463190. inhibition, % at 20 µM. 330,000 tested, 2.2% active. S. cerevisiae tim10-1 ts strain growth, BacTiter-Glo, 24 h;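 active = inhibition of at least 40%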;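 also: mutant grown at 25 °C; 0% = DMSO wells with yeast and 100% = wells holding no yeast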
tim10-1 confirm – tim10-1 yeast growth inhibition, confirmed | S. cerevisiae tim10-1 ts strain growth, BacTiter-Glo, 24 h | shares compounds with tim10-1 inh | inhibition, % at 20 µM | AID 463213 | 7,400 tested, 56% active;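 active = inhibition of yeast growth at or above a set limit in either of two repeat tests at 20 µM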;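 also: tim10-1 mutant grown at permissive 25 °C to find synthetic lethal compounds; 0% = DMSO yeast wells and 100% = medium wells without yeast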
Active calls of the source: *; nt = no result shown; ! = not confirmed by another sample.

SMILES	PfHsp90 set2	NALP3 yeast inh	TIM10 inh	tim23-1 inh	tim10-1 inh	tim10-1 confirm
Nn1c(SCC(=O)Nc2ccc(F)cc2)nnc1-c1cccnc1	nt	10.3	17.5	4.3	5.4	nt
CC(=O)c1ccc(OCC(=O)N2CCN(S(=O)(=O)c3ccc(C)cc3C)CC2)cc1	2.1	3.7	9.2	14.1	11.5	nt
O=C(NC1CCC(=O)N(CCSc2ccccc2)CC1)OCc1ccccc1 (stereo not given)	-19.7	5.5	17.6	31.9	48.2*	19.9
CO/N=C/CC(=O)c1cnc(-c2ccc(Cl)cc2)s1	10.0	24.0	3.5	27.9	40.9*	24.1
Cc1ccc(S(=O)(=O)N2CCCCC2CCNC(=O)C(=O)NCc2ccco2)cc1 (stereo not given)	-13.4	20.0	0.5	36.6	42.3*	13.4
O=C(COC(=O)C1=COCCO1)NC1CCCCCCC1	-6.8	2.8	-25.8	12.0	4.9	nt
COc1ccc(-c2nnc3c4ccccc4c(C)nn23)cc1	nt	13.9	10.4	42.9	48.7*	25.8
Cc1cccc(N2C(=O)CN(Cc3cccs3)C2=S)c1	18.8	13.8	33.4	44.6	42.5*	25.1
Cc1cccc2cc3c(N)c(C(=O)N4CCOCC4)sc3nc12	68.1	12.2	16.2	35.5	42.1*	33.7*
N#C/C(=C\c1c[nH]c2ccc(Br)cc12)c1ccccn1	-4.9	20.5	19.2	47.3	48.1*	35.1*
O=C(O)c1cccc(Nc2ncnc3c2cnn3-c2ccccc2)c1	-9.6	11.6	0.0	3.5	-5.1	nt
O=C(CSc1nc2nc3c(cc2c(=O)n1-c1ccccc1)CCCC3)Nc1cccc2ccccc12	6.6	0.0	1.5	12.1	43.4*	9.1
O=C(COc1ncnc2ccc(Br)cc12)NC1CCCC1	24.8	9.4	5.8	11.8	-27.3	nt
CC(=O)NC1C(OCc2ccccc2)OC2COC(C)(C)OC2C1O (stereo not given)	-5.4	6.2	-12.8	-3.5	-7.5	nt
Cc1ccc(CNC(=O)CCCn2nc(C)n3ccnc3c2=O)cc1	0.1	-0.2	-0.3	13.6	-4.5	nt
Clc1ccc(-c2n[nH]c3c2CCC3)c(Cl)c1	-8.4	17.6	14.7	32.9	40.9*	25.2
CCC(C)c1ccc(NC(=O)CC(C)=O)cc1 (stereo not given)	0.6	6.1	6.5	18.7	42.0*	24.1
Cn1c(CSc2nnc(SCc3ccccc3)s2)nc2ccccc21	-4.1	-3.4	36.7	40.5	56.2*	42.4*
O=C(Nc1ccccc1)Nc1ccccc1NS(=O)(=O)c1cccs1	-1.3	-5.2	1.3	7.2	5.2	nt
Nn1c(SCc2ccc(Br)cc2)nnc1-c1ccncc1	7.6	16.1	7.1	15.5	-16.2	nt
O=C(O)c1cc2cccc(S(=O)(=O)N3CCCCC3)c2cc1O	22.6	-6.1	4.6	3.0	-10.8	nt
S=c1[nH]nc(-c2ccc(Cl)cc2)n1/N=C/c1ccco1	-14.1	28.7	24.7	14.7	-0.3	nt
Cc1cc(Cl)cc(Cl)c1OCC(=O)NCc1ccco1	58.2	21.7	35.0	49.5	50.3*	40.4*
O=C(/C=C/c1ccccc1O)c1ccccc1	14.7	nt	nt	nt	nt	nt
CCCCc1cc(=O)oc2cc(OC(C)C(=O)NCc3ccccn3)c(Cl)cc12 (stereo not given)	-60.9	5.4	5.2	24.4	41.3*	-36.0
SMILES	PfHsp90 set2	NALP3 yeast inh	TIM10 inh	tim23-1 inh	tim10-1 inh	tim10-1 confirm
COc1ccc(-c2cc(C(=O)Nc3ccccc3N3CCOCC3)c3ccccc3n2)cc1OC	-20.3	-1.2	30.4	14.2	42.0*	25.4
CN(C)/C=C/C(=O)c1ccccc1	-1.1	-1.8	-3.2	-1.3	10.6	nt
CC1CC(C)CN(S(=O)(=O)c2ccc(C(=O)Nc3nnc(-c4cccs4)o3)cc2)C1 (stereo not given)	-53.7	0.9	18.0	6.4	41.7*	21.3
COc1ccc(CNC(=S)NCc2ccc(OC(C)C)cc2)cc1	3.8	16.3	9.0	1.4	33.6	nt
Cc1noc(C)c1S(=O)(=O)N1CCCC(C(=O)c2cccc(OC(C)C)c2)C1 (stereo not given)	-57.0	5.5	10.5	32.0	-2.8	nt
COc1cc(CCC(=O)Nc2c(C(=O)N3CCN(c4ccccc4OC)CC3)oc3ccccc23)on1	-12.4	2.3	24.3	38.8	42.4*	10.0
CCCN1C(=O)/C(=C/c2ccc(N3CCCC3)c(C)c2)NC1=S	-43.8	-0.6	28.3	21.4	38.5	nt

From PubChem
